KDM4E inh: inhibitors of human JMJD2E histone demethylase; B2RXH2; 1.6% of 230,000 active; JMJD2E catalytic domain, FDH-coupled NADH fluorescence (FDH is formaldehyde dehydrogenase); Potency, µM (series often up to 57.1 µM), for the others: at the highest dose activity change, negative = inhibition, usual class: inhibitors; active = well fitted inhibition curve with a large enough effect, not every such curve was filed as active; inconclusive = small, poorly fitted or top-dose-only effect, or another doubt; inactive = no such curve, though single readings can be large or run the other way;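 note: 0% = wells with enzyme and -100% = buffer wells without enzyme; nearly all actives have a fitted effect of over 50% in size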
RGS12 GoLoco inh: blocks human Gai1 binding to RGS12 GoLoco peptide, red readout; P63096; Gai1:RGS12 GoLoco peptide FP, rhodamine, 10 min; Potency, µM (top dose mostly 61.6 µM), inactives show at the top dose activity, negative = inhibition, hits mostly inhibitors; 0.44% of 230,000 active; AID 880; active = well fitted inhibition curve with a large enough effect, not every such curve was filed as active; inactive = no such curve, though single readings can be large or run the other way; note: nearly all actives have a fitted effect of over 30% in size
Target sequence (P63096 whole entry, looked up): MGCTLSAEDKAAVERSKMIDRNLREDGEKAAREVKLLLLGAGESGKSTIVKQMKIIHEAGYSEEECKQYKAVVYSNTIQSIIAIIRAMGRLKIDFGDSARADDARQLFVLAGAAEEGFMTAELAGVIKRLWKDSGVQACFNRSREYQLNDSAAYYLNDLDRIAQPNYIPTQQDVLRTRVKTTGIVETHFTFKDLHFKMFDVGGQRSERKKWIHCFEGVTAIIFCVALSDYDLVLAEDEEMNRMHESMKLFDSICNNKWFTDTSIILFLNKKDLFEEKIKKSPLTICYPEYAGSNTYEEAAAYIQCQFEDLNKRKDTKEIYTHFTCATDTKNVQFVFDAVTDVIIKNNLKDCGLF
Tau fluor counter: counter-screen for tau fibril formation inhibitors | 0.93% of 280,000 active | Potency, µM (highest dose often 57.7 µM), without a hit: top-dose activity change, negative = decrease | AID 1463 | tau K18 P301L Alexa594 fluorescence, heparin fibrillization; note: nearly all actives have a fitted effect of over 55% in size
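Human tau K18 P301L (15 uM unlabeled, 0.24 uM Alexa 594-labeled) in 100 mM sodium acetate pH 7 with 20 uM heparin, 6 hr at 37 C. ThT 30 uM added, 1 hr ambient; Alexa 594 FP and total fluorescence read at 555/632 nm.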
Tau fibril FP: inhibitors of human tau fibril formation; 0.39% of 280,000 active; P10636; K18 P301L tau heparin fibrillization, Alexa594 FP, 6 h; AID 1468; Potency, µM (top dose mostly 57.7 µM), without a hit: at the top dose activity, negative = inhibition, actives largely listed as inhibitors; note: nearly all actives have a fitted effect of over 55% in size
Target sequence (P10636 561-689 P618L limits assumed): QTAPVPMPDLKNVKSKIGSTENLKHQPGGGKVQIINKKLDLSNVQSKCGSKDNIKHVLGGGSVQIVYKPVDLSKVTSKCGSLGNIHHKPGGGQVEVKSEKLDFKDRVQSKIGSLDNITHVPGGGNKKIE
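Human K18 P301L fragment (15 uM unlabeled plus 0.24 uM Alexa 594-labeled) in 100 mM sodium acetate pH 7 with compound, aggregation induced by 20 uM heparin for 6 hr at 37 C. ThT (30 uM) added for 1 hr, then Alexa 594 FP read.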
Tau ThT inhib: blocks human tau fibril formation measured by thioflavin T. P10636. recombinant tau K18 P301L (four-repeat tau fragment), heparin-induced fibrillization, ThT fluorescence. Potency, µM (highest dose often 57.4 µM), for the others: at the top dose activity, negative = inhibition, hits mostly inhibitors. 2.1% of 270,000 active; note: nearly all actives have a fitted effect of over 55% in size
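Heparin-induced (20 uM) aggregation of recombinant human K18 P301L tau, 15 uM unlabeled with 0.24 uM labeled, pH 7 acetate buffer, 6 hr at 37 C with compound. Fibrils quantified by 30 uM ThT fluorescence after 1 hr ambient incubation.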
Starred values were filed as active, the others as inactive; ? = inconclusive; / = no result given; [ ] = dose if it differs, or a comment. The list is not random: actives were taken first. Their share in the collection is about 3.4%. Unless noted, calls come from the whole dose curve; as a rule, active = well fitted curve in the direction sought with a large enough effect; inconclusive = small, poorly fitted or top-dose-only effect, or another doubt; inactive = no such curve, though single readings can be large; an effect the other way counts as inactive or inconclusive. Unless noted, % is set by controls: 0 for no effect and ±100 for the full control effect; potency is the fitted concentration of half-maximal effect.

SMILES	KDM4E inh	RGS12 GoLoco inh	Tau fluor counter	Tau fibril FP	Tau ThT inhib
CC(=O)Nc1ccc(-c2csc(Nc3cccc(C)n3)n2)cc1	-3.6%	7.5%	20µM*[quencher]	7.6%	?
COc1cc(OC)c(N(C)C(=O)C2CCCN(c3ncnc4c3nc3n4CCCCC3)C2)cc1Cl (centres undefined)	/	/	-10.3%	-1.6%	-8.6%
COc1cccc(CNc2ccc(S(N)(=O)=O)cc2)c1OC	2.2%	7.2%	-6.5%	-6.8%	-7.1%
COc1cccc(-c2ccc3c(N)c(C(=O)c4ccc(Br)cc4)sc3n2)c1	/	/	2.51µM*[quencher]	?	4.47µM*
Cc1[nH]c(C(=O)N/N=C/c2ccc(C(=O)O)cc2)c(C)c1C(=O)N/N=C/c1ccc(C(=O)O)cc1	-13.1%	21.7%	8.1%	5.3%	-7.5%
CC(C)c1ccc(/C=C2\C(=O)N(CCN3CCOCC3)C(=S)N2C)cc1	-2.5%	2.4%	0.4%	6.2%	-9.9%
O=C1C(Cl)=C(N2CCOCC2)C(=O)N1c1ccccc1Cl	2.9%	-2.5%	?	20µM*	14.1µM*
CCn1c(CNC(=O)c2ccc(OC)cc2)nnc1SCC(=O)Nc1ccc(F)cc1	/	/	-6.1%	-10.4%	3.2%
O=C(CSC1=NS(=O)(=O)c2ccccc21)Nc1ccccc1	-13.4%	-26.1%	-16.4%	?	31.6µM*
COc1ccc(NC(=O)CCCc2nnc3n(C(C)C)c(=O)c4sccc4n23)cc1Cl	/	/	-15.7%	-9.0%	-2.7%
COc1ccc(S(=O)(=O)n2nc(C)c(S(=O)(=O)N3CCC(C)CC3)c2C)cc1OC	/	/	14.7%	8.6%	7.4%
COc1ccc(-c2cc(C(F)(F)F)nc(SCCC(=O)Nc3cccc(O)c3)n2)cc1	/	/	?	14.1µM*	2.1%
O=C(Nc1ccccc1)Oc1ccc[nH]c1=O	22.4µM*	2.1%	-27.5%	-20.4%	/
Cc1nc(NC(=O)c2ccccc2)sc1-c1csc(Nc2cccc(Cl)c2)n1	?	15.1%	11.2µM*[quencher]	?	7.94µM*
COc1cc2ncnc(Nc3ccc(F)c(Cl)c3)c2cc1OCCCN1CCOCC1	/	15.2%	?	39.8µM*	?
Cc1ccc(N2CCN(C(=O)C3CCN(c4ncnc5c4nc4n5CCCCC4)CC3)CC2)c(C)c1	/	/	1.7%	0.2%	-12.7%
CC(C)NC(=O)Cn1ccc2cc(S(=O)(=O)N3CCCCCC3)ccc21	/	/	-5.1%	-0.5%	8.3%
O=C(CSc1nnnn1C1CCCC1)N1CCN(C(=O)c2ccco2)CC1	-2.3%	7.5%	-2.6%	2.5%	-14.5%
Cc1ccc(CS(=O)(=O)c2ncc(Cl)c(C(=O)Nc3nc4ccc(C)cc4s3)n2)cc1	/	/	?	-17.4%	22.4µM*
Cc1ccc2nc(/C(C#N)=C/c3ccc(-c4cccc([N+](=O)[O-])c4)o3)[nH]c2c1	-0.6%	17.2%	?	-4.8%	1.41µM*
C[N+](C)([O-])CCC=C1c2ccccc2CCc2ccccc21	/	9.1%[14.2 µM]	/	/	/
CCCCOc1ccc(S(=O)(=O)Nc2cccc(-c3ccc(N4CCOCC4)nn3)c2)cc1	/	/	?	1.7%	2.0%
CN=c1scc(-c2cccs2)n1/N=C/c1ccccc1O	-1.0%	-11.8%	-2.9%	-7.8%	10.6%
CCCN1C(=O)S/C(=C/c2ccc(N3CCOCC3)o2)C1=O	8.91µM*	61.7%	?	?	?
Cc1cc(C)cc(-n2c(C)nc3cc(C(=O)NCc4ccccc4Cl)ccc32)c1	/	/	-4.9%	4.6%	-4.5%
CN(C)c1ccc(C(CNS(=O)(=O)c2ccc(Br)cc2)N2CCOCC2)cc1 (centres undefined)	/	/	?	-9.5%	?
CCCSC1=N/C(=C\C=C\c2ccco2)C(=O)S1	8.91µM*	26.2%	?	?	14.1µM*
O=C(CCCCCNC(=O)c1ccccc1)N=Nc1c(O)[nH]c2c(Br)cc(Br)cc12	4.2%	3.4%	?	-0.7%	6.31µM*
Cc1ccc(C(C)NC(=O)/C(C#N)=C\c2c(C)[nH]c3ccccc23)cc1 (centres undefined)	-14.2%	-2.2%	10µM*[quencher]	25.1µM*	-15.7%
CCN1C(=O)N/C(=C/c2ccc(C)o2)C1=O	-29.2%	-12.0%	-15.8%	?	?
